In publication PMC5540273 (PLoS ONE, 2017):

What follows are molecules tested on ERBB2. Conditions: concentration: 1 μM,replicates: in singlicate; n = 1.
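Further: KINOMEscan kinase panel screen.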

Compound | %Inh [%]
CCN(CC)CCOc1ccc(Nc2ncc3cc(-c4c(Cl)cccc4Cl)c(=O)n(C)c3n2)cc1 [SB-601273] | 92.8
Cc1cc(C(=O)Nc2ccc(Oc3ccc4nc(NC(=O)C5CC5)cn4n3)cc2)nn1-c1ccccc1 | 19
Cl.Oc1cc(-c2nc(-c3ccccc3)[nH]c2-c2ccncc2)ccc1Cl [SB-386023] | 0
CNC(=O)c1ccccc1Sc1ccc2c(/C=C/c3ccccn3)n[nH]c2c1 | 22
Cc1ccc2c(-c3ccncc3)c(-c3ccc(F)cc3)nn2c1.Cl [GW461484] | 21
CN(C)CC(O)COc1ccc(Nc2nccc(-c3cnn4nc(N5CCOCC5)ccc34)n2)cc1 (stereo not drawn) [GW767488] | 5
Cl.Cl.Nc1nc(-c2ccc3c(N)n[nH]c3c2)cc(N2CCCC(NC(=O)c3ccccc3)C2)n1 (stereo not drawn) [GSK2286775] | 0
CCn1c(-c2nonc2N)nc2c(C#CC(C)(C)O)nc(OCCN)cc21.Cl.Cl [GSK902056] | 11
CC(C)Nc1cc(-c2ccc3c(N)n[nH]c3c2)nc(N)n1 [GSK2221681] | 8
Cl.Cl.NC[C@H](CC1CCCCC1)NC(=O)c1cc(Br)c(-c2ccnc3[nH]ccc23)s1 [GSK1581427] | 1
Cc1ccc(-n2nc(C(C)(C)C)cc2NC(=O)Nc2ccc(OCCN3CCOCC3)c3ccccc23)cc1 [GW839464] | 24
Nc1nc(Nc2ccccc2)cc(-c2ccc3c(N)n[nH]c3c2)n1 [GSK2225749] | 32
